Data: PubChem BioAssay AID1159580 (chemical genetic matrix, 2015)
Values joined by “and” are separate entries in the source; they are usually repeats but may differ in a detail not shown here. Identical values can stand only once. In all, about 5,500 compounds went through this assay and about 2,000 (36%) were called active. Another 18% or so got no clear call; they are omitted. This is one part of the list. Unmarked numbers belong to inactive results. No stated cut-off is given here; in the data, active means normalized growth mostly below about 0.91 (no sharp cut-off); inconclusive means no clear call, values can overlap the other calls; inactive means mostly above about 0.92.

Experiment: chemical genetic growth profiling, strain panel (AID 1159580);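 further: tested at 20 µM; growth read once vehicle control cultures reached saturation at 30 °C; 1 = growth at the plate median or of vehicle wells; lower values mean less growth of the strain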
Details: S. cerevisiae deletion strains, growth OD

CC(C)=CCC1=C(O)c2ccccc2C(=O)C1=O
normalized growth (locus YAL013W, strain DEP1, active compounds read low): 0.949 | normalized growth (locus YAL021C, strain ccr4, active compounds read low): 0.748 (active) | normalized growth (locus YAL026C, strain drs2, active compounds read low): 0.472 (active) | normalized growth (locus YAL030W, strain snc1, active compounds read low): 0.799 (active) | normalized growth (locus YBL061C, strain skt5, active compounds read low): 0.774 (active) | normalized growth (locus YBR009C, strain hhf1, active compounds read low): 0.804 (active) | normalized growth (locus YBR021W, strain FUR4, active compounds read low): 1.05 | normalized growth (locus YBR023C, strain chs3, active compounds read low): 0.749 (active) | normalized growth (locus YBR171W, strain sec66, active compounds read low): 0.707 (active) | normalized growth (locus YBR229C, strain ROT2, active compounds read low): 0.963 | normalized growth (locus YBR231C, strain swc5, active compounds read low): 0.718 (active) | normalized growth (locus YBR279W, strain paf1, active compounds read low): 0.76 (active) | normalized growth (locus YCL011C, strain gbp2, active compounds read low): 0.795 (active) | normalized growth (locus YCL016C, strain dcc1, active compounds read low): 0.762 (active) | normalized growth (locus YCL029C, strain bik1, active compounds read low): 0.899 (active) | normalized growth (locus YCL069W, strain vba3, active compounds read low): 0.675 (active) | normalized growth (locus YCR088W, strain abp1, active compounds read low): 0.799 (active) | normalized growth (locus YDL005C, strain med2, active compounds read low): 0.759 (active) | normalized growth (locus YDL035C, strain GPR1, active compounds read low): 0.97 | normalized growth (locus YDL040C, strain nat1, active compounds read low): 0.843 (active) | normalized growth (locus YDL074C, strain BRE1, active compounds read low): 0.994 | normalized growth (locus YDL101C, strain DUN1, active compounds read low): 0.951 | normalized growth (locus YDL134C, strain PPH21, active compounds read low): 0.958 | normalized growth (locus YDL185W, strain tfp1, active compounds read low): 0.86 (active) | normalized growth (locus YDL192W, strain arf1, active compounds read low): 0.896 (active) | normalized growth (locus YDR001C, strain nth1, active compounds read low): 0.816 (active) | normalized growth (locus YDR069C, strain doa4, active compounds read low): 0.719 (active) | normalized growth (locus YDR101C, strain arx1, active compounds read low): 0.941 | normalized growth (locus YDR137W, strain rgp1, active compounds read low): 0.328 (active) | normalized growth (locus YDR150W, strain NUM1, active compounds read low): 0.934 | normalized growth (locus YDR159W, strain sac3, active compounds read low): 0.549 (active) | normalized growth (locus YDR162C, strain NBP2, active compounds read low): 0.872 | normalized growth (locus YDR195W, strain ref2): 0.976 | normalized growth (locus YDR297W, strain sur2, active compounds read low): 0.832 (active) | normalized growth (locus YDR318W, strain mcm21, active compounds read low): 0.902 (active) | normalized growth (locus YDR334W, strain swr1, active compounds read low): 0.795 (active) | normalized growth (locus YDR335W, strain msn5, active compounds read low): 0.514 (active) | normalized growth (locus YDR388W, active compounds read low): 0.928 (active) | normalized growth (locus YDR392W, strain spt3, active compounds read low): 0.703 (active) | normalized growth (locus YDR502C, strain sam2, active compounds read low): 0.968 | normalized growth (locus YEL003W, strain gim4, active compounds read low): 0.788 (active) | normalized growth (locus YEL037C, strain rad23, active compounds read low): 0.825 (active) | normalized growth (locus YEL061C, strain CIN8 (second series), active compounds read low): 0.799 (active) | normalized growth (locus YEL061C, strain CIN8, active compounds read low): 0.932 | normalized growth (locus YER015W, strain faa2, active compounds read low): 0.648 (active) | normalized growth (locus YER016W, strain bim1, active compounds read low): 0.635 (active) | normalized growth (locus YER110C, active compounds read low): 0.96 | normalized growth (locus YER111C, strain swi4, active compounds read low): 0.564 (active) | normalized growth (locus YER155C, strain BEM2 (second series), active compounds read low): 0.792 (active) | normalized growth (locus YER155C, strain BEM2, active compounds read low): 0.962 | normalized growth (locus YER167W, strain BCK2, active compounds read low): 0.956 | normalized growth (locus YFR010W, strain ubp6, active compounds read low): 0.752 (active) | normalized growth (locus YGL078C, strain dbp3, active compounds read low): 0.914 (active) | normalized growth (locus YGL086W, strain mad1, active compounds read low): 0.879 (active) | normalized growth (locus YGL167C, strain pmr1, active compounds read low): 0.0913 (active) | normalized growth (locus YGL173C, strain kem1, active compounds read low): 0.745 (active) | normalized growth (locus YGL227W, strain vid30, active compounds read low): 0.767 (active) | normalized growth (locus YGL240W, strain doc1, active compounds read low): 0.924 | normalized growth (locus YGL248W, strain PDE1, active compounds read low): 0.964 | normalized growth (locus YGL253W, strain hxk2, active compounds read low): 0.592 (active) | normalized growth (locus YGR078C, strain PAC10, active compounds read low): 0.986 | normalized growth (locus YGR135W, strain pre9, active compounds read low): 0.953 | normalized growth (locus YGR229C, strain SMI1, active compounds read low): 0.992 | normalized growth (locus YGR252W, strain gcn5, active compounds read low): 1 | normalized growth (locus YHR013C, strain ard1, active compounds read low): 0.904 | normalized growth (locus YHR027C, strain rpn1, active compounds read low): 0.537 (active) | normalized growth (locus YHR030C, strain SLT2, active compounds read low): 0.936 and 0.964 | normalized growth (locus YHR079C, strain IRE1 (second series), active compounds read low): 0.941 | normalized growth (locus YHR079C, strain IRE1, active compounds read low): 0.961 | normalized growth (locus YHR094C, strain hxt1, active compounds read low): 0.96 | normalized growth (locus YHR129C, strain ARP1, active compounds read low): 0.952 | normalized growth (locus YHR142W, strain chs7, active compounds read low): 0.421 (active) | normalized growth (locus YHR200W, strain rpn10, active compounds read low): 0.932 | normalized growth (locus YIL066C, strain RNR3, active compounds read low): 0.965 | normalized growth (locus YIL073C, strain SPO22, active compounds read low): 0.824 | normalized growth (locus YIL125W, strain kgd1, active compounds read low): 0.93 (active) | normalized growth (locus YIR030C, strain dcg1, active compounds read low): 0.945 | normalized growth (locus YJL092W, strain hpr5, active compounds read low): 0.793 (active) | normalized growth (locus YJL095W, strain BCK1 (second series), active compounds read low): 0.675 (active) | normalized growth (locus YJL095W, strain BCK1, active compounds read low): 0.944 and 0.936 | normalized growth (locus YJL115W, strain asf1, active compounds read low): 0.861 (active) | normalized growth (locus YJL129C, strain trk1, active compounds read low): 0.554 (active) | normalized growth (locus YJL134W, strain LCB3, active compounds read low): 0.95 | normalized growth (locus YJL154C, strain vps35, active compounds read low): 0.815 (active) | normalized growth (locus YJL164C, strain tpk1, active compounds read low): 0.775 (active) | normalized growth (locus YJL166W, strain qcr8, active compounds read low): 0.714 (active) | normalized growth (locus YJL168C, strain set2, active compounds read low): 0.95 | normalized growth (locus YJL187C, strain SWE1 (second series), active compounds read low): 0.957 | normalized growth (locus YJL187C, strain SWE1, active compounds read low): 0.789 (active) | normalized growth (locus YJR043C, strain POL32, active compounds read low): 1.04 | normalized growth (locus YJR066W, strain TOR1, active compounds read low): 0.875
